Assay [1] deals with Glucocorticoid receptor (Homo sapiens) (UniProt P04150). Description: GR-GFP Redistribution (AID 450;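 active means compounds whose dose series gives a full or clear partial fitted curve of increased nuclear translocation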; further: potency means the concentration at half of the fitted maximal effect). As to conditions: U2OS GR-GFP nuclear translocation, laser cytometry, 2 h.
For assay [2] the target is unchanged. Description: GR-EFC Redistribution (AID 451; calls by dose curve; further: potency means the concentration at half of the fitted maximal effect). As to conditions: CHO-K1 GR-EFC translocation, beta-gal luminescence, 2 h. In outline:
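CHO-K1 cells expressing nuclear EA and GR-ED fragments of b-gal; compounds titrated up to 46 uM final, 2 h at 37 C. GR nuclear translocation read as complemented b-gal luminescence after 1 h RT detection.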

The target of assay [3] is Mitogen-activated protein kinase 10 (Mus musculus) (UniProt Q61831). Kind of assay: JNK3 AlphaScreen Assay (AID 530; active means well fitted curve in either direction with a large enough effect, not every such curve was filed as active;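 further: kinase came from lysate of stimulated human HepG2 cells; signal reports phosphorylation of biotinylated GST-cJun 1-79 at Ser73 with 10 µM ATP; on the % scale 0 is the no-effect control and ±100 the full control effect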). The settings on record: JNK3 lysate, c-Jun phosphorylation; series mostly up to 57.1 µM. In outline: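 Activity was read by AlphaScreen after JNK3-containing HepG2 lysate (cytokine pre-activated) phosphorylated biotinylated GST-cJun with 10 uM ATP at room temperature. Phospho-Ser73 cJun antibody with Protein-A acceptor beads provided detection.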
(Bead proximity is the source of the signal in Alpha formats.)

A short description of assay [4]: Cell Viability - BJ (AID 421; calls by dose curve;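 further: potency means the concentration at half of the fitted maximal effect; cells exposed to compound for 40 hours at 37 °C before readout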). The settings on record: BJ fibroblast viability, qHTS. In outline:
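Quantitative HTS: ATP depletion in BJ cells after 40 hr compound exposure in complete culture medium, detected with CellTiter-Glo; AC50 from standard Hill fits.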
A general note: Quantitative high-throughput screening tests each substance at several concentrations.

The nature of assay [5]: Cell Viability - Jurkat (AID 426;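 active means dose-dependent loss of cell ATP signal giving a full or clear fitted curve, ranked by lower potency value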;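 further: potency means the concentration at half of the fitted maximal effect; cells exposed to compound for 40 hours at 37 °C before ATP read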). As to conditions: qHTS. In outline: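 Cells of the human T-cell leukemia line Jurkat (E6-1) are seeded at 5000 per well, treated with compound across a concentration range for 40 hours at 37 °C, then lysed with CellTiter-Glo; luminescence reports ATP.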
The nature of assay [6]: Cell Viability - Hek293 (AID 427;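 active means compounds whose dose-response curve shows a full or clear partial loss of cell viability, called from curve shape rather than a numeric limit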;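 further: potency means the concentration at half of the fitted maximal effect; cells exposed to compound for 40 hours at 37 °C before reading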). As to conditions: qHTS. In outline:
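AC50 values derive from Hill-modelled concentration-response of ATP-based luminescence, normalized between DMSO-only and 100 uM tamoxifen controls. Cells were exposed in complete culture medium for 40 hr at 37 °C before detection.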

Assay [7] is described as follows: Cell Viability - HepG2 (AID 433; calls by dose curve;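 further: potency means the concentration at half of the fitted maximal effect; potency for ATP loss meaning cytotoxicity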). The settings on record: qHTS. In outline: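 Cytotoxicity is scored as loss of intracellular ATP in HepG2 cells exposed to compounds for 40 h. Concentration-response curves, normalized to DMSO and 100 uM tamoxifen, give AC50 values.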
Assay [8] can be described thus: Cell Viability - MRC5 (AID 434; calls by dose curve;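 further: potency means the concentration at half of the fitted maximal effect; potency reflects cytotoxicity seen as loss of intracellular ATP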). As to conditions: MRC5 lung fibroblast viability, qHTS. In outline:
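ATP luminescence read-out (CellTiter-Glo, 20 min RT) after 40 hr, 37 °C compound exposure of 1500 MRC5 cells/well. Data normalized to DMSO (basal) and 100 uM tamoxifen (100% inhibition); AC50 from standard Hill equation.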

A short description of assay [9]: Cell Viability - SK-N-SH (AID 435; calls by dose curve;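 further: potency means the concentration at half of the fitted maximal effect; compound exposure lasted 40 h at 37 °C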). The settings on record: SK-N-SH neuroblastoma cell viability qHTS. In outline:
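Cells seeded at 1500 per well and incubated 5 hr at 37 °C. Compound added, then 40 hr at 37 °C. CellTiter-Glo added, 20 min at room temperature, luminescence read.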

Assay [10] is described as follows: Cell Viability - NIH 3T3 (AID 541).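 Further: plate controls were DMSO alone for no effect and tamoxifen positive control for full effect; nearly all actives have a fitted effect of over 25% in size.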 As to conditions: NIH 3T3 cell viability, qHTS; activity change, negative = cytotoxicity: at 92.2 µM (top of the series). In outline: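 Cells seeded at 1000/well, rested 5 hr at 37 °C, then dosed and incubated 40 hr at 37 °C. CellTiter-Glo added, 20 min room temperature, luminescence read. AC50 by Hill fit.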
A short description of assay [11]: Cell Viability - HUV-EC-C (AID 542). Further: nearly all actives have a fitted effect of over 35% in size. Further: potency means the concentration at half of the fitted maximal effect. On activity change, negative = cytotoxicity: on the % scale 0 is the no-effect control and ±100 the full control effect. The settings on record: HUV-EC-C endothelial cell viability, qHTS; series mostly up to 92.2 µM. In outline: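 Cells were seeded at 1000 per well and incubated 5 hr at 37 °C before compound addition. After 40 hr at 37 °C, CellTiter-Glo reagent was added for 20 min and luminescence read. AC50 values came from Hill-equation modelling.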

Assay [12] in a line: Cell Viability - H-4-II-E (AID 543). Further: nearly all actives have a fitted effect of over 35% in size. Further: potency means the concentration at half of the fitted maximal effect. As to conditions: H-4-II-E rat hepatoma viability; series mostly up to 92.2 µM. In outline: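 Cells seeded at 1500 per well and rested 5 hr; compounds added; 40 hr incubation at 37 °C; CellTiter-Glo added, 20 min at room temperature; luminescence read. Hill-equation fits gave AC50.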
Assay [13] is described as follows: Cell Viability - Renal Proximal Tubule (AID 545).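 Further: 0% = DMSO only and -100% = 100 µM tamoxifen; nearly all actives have a fitted effect of over 40% in size.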 The settings on record: renal proximal tubule cells viability, primary cells of rat origin; at 91.7 µM (top of the series). In outline: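 Cytotoxicity is scored as a concentration-dependent drop in cellular ATP in primary rat renal proximal tubule cells exposed for 40 hr. AC50 derives from Hill modelling.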
A short description of assay [14]: Cell Viability - Mesenchymal (AID 546).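 Further: cells exposed to compound for 40 hours before reading; 0% = DMSO only and -100% = 100 µM tamoxifen.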 The settings on record: mesenchymal cells viability, qHTS; series mostly up to 91.7 µM. In outline:
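Human renal mesenchymal cells (glomerulus-derived), 1000 cells/well, 5 hr 37 °C pre-incubation; compound 40 hr, 37 °C; CellTiter-Glo, 20 min RT; luminescence; AC50 via Hill equation.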

Assay [15] is described as follows: Cell Viability - N2a (AID 540).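 Further: plate controls were DMSO alone for no effect and tamoxifen control for full effect; nearly all actives have a fitted effect of over 45% in size.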 As to conditions: N2a mouse neuroblastoma cell viability; at 92.2 µM (top of the series). In outline: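 Cytotoxicity was scored as loss of cellular ATP in N2a cells, a mouse neuroblastoma line. Compounds are applied in a qHTS concentration series for 40 hr at 37 °C.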
The nature of assay [16]: NFAT Signaling Pathway (AID 444; active means well fitted curve in either direction with a large enough effect, not every such curve was filed as active;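 further: carbachol stimulus at about its EC50 of 1 µM final; on the % scale 0 is the no-effect control and ±100 the full control effect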). As to conditions: Jurkat NFAT-bla M1, carbachol, beta-lactamase ratio, 5 h; at 17.2 µM (top of the series) unless noted. In outline: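 Jurkat cells with NFAT-driven β-lactamase reporter and co-expressed M1 receptor, stimulated with carbachol (final 1 uM, ~EC50), compound titration, 5 h at 37 °C. CCF4 loaded 1 h at RT; 460/530 nm ratio gave %activity and AC50.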

A short description of assay [17]: Stat Signaling Pathway (AID 446; active means well fitted curve in either direction with a large enough effect, not every such curve was filed as active;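 further: ME-180 cervical cancer cells given 40 pM IL-6 alongside compound; SIE-controlled beta-lactamase reporter measured as 460/530 nm FRET emission ratio; on the % scale 0 is the no-effect control and ±100 the full control effect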). The settings on record: ME-180 (cervical carcinoma) SIE beta-lactamase reporter, IL-6 stimulated, 5 h; series mostly up to 17.2 µM. In outline: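 Overnight-plated ME-180 cells bearing a STAT Inducible Element beta-lactamase reporter; 5 h co-exposure to compound and 40 pM IL-6; values normalized to 300 pM IL-6 and 125 nM JAK inhibitor controls.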

Molecules are shown by their SMILES. Several values for one entry are separate records, joined by “and”; a condition that tells them apart may be missing. Equal entries are not always repeated. Values without a mark were called inactive. Results filed as inconclusive are left out. Activity calls are given as the source filed them. Unless noted, the call rests on the fitted dose curve; in most records, active means well fitted curve in the direction sought with a large enough effect; inconclusive means small, poorly fitted or top-dose-only effect, or another doubt; inactive means no such curve, though single readings can be large; an effect the other way counts as inactive or inconclusive.

Glucocorticoid receptor (Homo sapiens), sequence (P04150 whole entry, looked up): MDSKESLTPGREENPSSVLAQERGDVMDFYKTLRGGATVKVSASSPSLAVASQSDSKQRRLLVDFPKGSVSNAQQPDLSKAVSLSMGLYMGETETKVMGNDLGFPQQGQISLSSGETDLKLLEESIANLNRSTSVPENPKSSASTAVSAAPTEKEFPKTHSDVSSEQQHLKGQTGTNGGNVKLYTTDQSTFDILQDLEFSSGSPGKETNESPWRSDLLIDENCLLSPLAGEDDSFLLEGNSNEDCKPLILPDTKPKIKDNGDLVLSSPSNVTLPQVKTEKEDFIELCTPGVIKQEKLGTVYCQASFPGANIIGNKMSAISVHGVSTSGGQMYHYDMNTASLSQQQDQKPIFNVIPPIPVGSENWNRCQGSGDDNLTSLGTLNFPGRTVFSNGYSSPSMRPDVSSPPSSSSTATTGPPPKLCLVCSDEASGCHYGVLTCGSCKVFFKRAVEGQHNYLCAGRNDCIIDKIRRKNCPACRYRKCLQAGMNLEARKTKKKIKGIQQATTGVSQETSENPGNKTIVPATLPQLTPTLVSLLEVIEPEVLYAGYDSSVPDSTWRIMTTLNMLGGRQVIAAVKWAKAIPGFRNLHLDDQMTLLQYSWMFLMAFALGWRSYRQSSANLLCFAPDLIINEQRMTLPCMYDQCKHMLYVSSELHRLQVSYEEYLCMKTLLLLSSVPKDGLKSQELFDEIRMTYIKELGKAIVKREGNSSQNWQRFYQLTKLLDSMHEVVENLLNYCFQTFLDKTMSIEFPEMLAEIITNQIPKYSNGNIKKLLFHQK

`COc1ccc(C[C@H](C)NC[C@@H](O)c2ccc(O)c(NC=O)c2)cc1`: the Potency in assay [1] and in assay [2] was over 46 µM throughout. In addition, in assay [3], the call was inactive.
With `C[C@H]1O[C@@H](O[C@H]2[C@@H](O)C[C@H](O[C@H]3[C@@H](O)C[C@H](O[C@H]4CC[C@@]5(C)[C@H](CC[C@@H]6[C@@H]5C[C@@H](O)[C@]5(C)[C@@H](C7=CC(=O)OC7)CC[C@]65O)C4)O[C@@H]3C)O[C@@H]2C)C[C@H](O)[C@@H]1O`, the Potency in [4] was 0.00125 µM (active); in assay [5], 0.00438 µM (active); in assay [6] it was 0.0128 µM (active); in assay [7] it was 0.0159 µM (active); in assay [8] it was over 92 µM; in [9], 0.0073 µM (active). Besides, in assay [11], the Potency was 0.02 µM (active). Also, the result in [3] and in assay [14] was inactive. Also, the activity change, negative = cytotoxicity was -91% (active) in [10] and -10.1% in [13]. For the same compound, the Potency result in assay [12] was “inactive”.
Turning to `OCc1ccccc1`, the Potency in [4], in assay [5], in assay [6], in [7], in assay [8] and in assay [9] was over 92 µM in each case. Moreover, the outcome in assay [3] and in [14] was inactive. The activity change, negative = cytotoxicity in assay [15] is 4.71%; in [10], 7.44%; in assay [13], -2.17%. For the same compound, the Potency entry in assay [11] and in [12] was “inactive” in each case.
In the case of `Cc1ncc[nH]1`, the Potency in assay [4], in assay [5], in assay [6], in assay [7], in assay [8] and in assay [9] was over 92 µM in each case. The call in assay [3] and in [14] was inactive. Besides, the results for the activity change, negative = cytotoxicity in assay [15], in assay [10] and in [13] were -1.34%, -6.23% and -3.28%, respectively. In addition, the Potency entry in [11] and in assay [12] was “inactive” throughout.
Consider `OCC(O)CO`, for which the Potency in assay [4], in assay [5], in assay [6], in [7], in [8] and in assay [9] was over 92 µM in each case. The compound was called inactive in [3] and in assay [14]. In addition, the activity change, negative = cytotoxicity in [15] is -3.4% and 8.03%; in assay [10], -10.7% and -2.8%; in [13], -12.3% and -5.8%. Further, the Potency entry in assay [11] and in assay [12] was “inactive” throughout.
For `NCCN`, the Potency in assay [4], in assay [5], in assay [6], in assay [7], in [8] and in [9] was over 92 µM throughout. Further, the call in assay [3] and in assay [14] was inactive. In addition, the activity change, negative = cytotoxicity in assay [15] was 5.1%; in [10], -4.12%; in assay [13] it was 7.8%. Besides, the Potency entry in assay [11] and in assay [12] was “inactive” in each case.
Regarding `Nc1nccs1`, the Potency in assay [4], in assay [5], in assay [6], in assay [7], in [8] and in assay [9] was over 92 µM in each case. Also, the compound was called inactive in [3] and in [14]. Also, the activity change, negative = cytotoxicity in assay [15] is 4.71%; in [10], -0.295%; in [13] it was 6.3%. The Potency result in [11] and in assay [12] was “inactive” in each case.
Turning to `OCl`, the Potency in assay [4], in [5], in [6], in assay [7], in assay [8] and in [9] was over 92 µM each time. For the same compound, the compound was called inactive in [3] and in assay [14]. The activity change, negative = cytotoxicity was -0.881% in assay [15], -13.5% in assay [10] and 2.44% in assay [13]. Besides, the Potency result in [11] and in assay [12] was “inactive” each time.
`Nc1ccc(N=Nc2ccccc2)c(N)n1`: the Potency in assay [4] was over 92 µM; in assay [6], over 92 µM; in assay [7] it was over 92 µM; in assay [8] it was over 92 µM; in assay [9], over 92 µM; in [1] it was over 20.6 µM. The Potency in [2] is over 20.6 µM. Moreover, the activity change, negative = inhibition in assay [16] was -10%. In addition, the result in assay [17] was inactive. Also, the results for the activity change, negative = cytotoxicity in assay [15] and in [13] were -30.4% and -20%, respectively.
Consider `OB(O)O`, for which the Potency in assay [4], in assay [5], in [6], in [7], in [8] and in assay [9] was over 92 µM in each case. Besides, the compound was called inactive in assay [3] and in assay [14]. Also, the activity change, negative = cytotoxicity was -10.8% in [15], -22.1% in assay [10] and -6.9% in [13]. The Potency result in assay [11] and in [12] was “inactive” throughout.
Turning to `C=C1C(CCl)(CCl)C2(Cl)C(Cl)C(Cl)C1(Cl)C2(Cl)Cl` (stereo not drawn), the Potency is 31 µM (active) in assay [5]; 48.2 µM (active) in assay [6]; over 92 µM in assay [7]; over 92 µM in [8]; 50 µM (active) in assay [9]; 50.1 µM (active) in assay [12]. The activity change, negative = cytotoxicity is -112% (active) in assay [15], -80.2% (active) in assay [10] and -88.3% (active) in assay [13].
For `C[C@H](CCC(=O)O)[C@H]1CC[C@H]2[C@@H]3CC[C@@H]4C[C@H](O)CC[C@]4(C)[C@H]3C[C@H](O)[C@]12C`, the Potency in [4], in assay [5], in [6], in assay [7], in assay [8] and in [9] was over 92 µM in each case. Also, the call in assay [3] and in assay [14] was inactive. For the same compound, the values for the activity change, negative = cytotoxicity in [15], in assay [10] and in [13] were -18.5%, -91.1% (active) and -13.4%, respectively. The Potency entry in [11] and in assay [12] was “inactive” in each case.
Regarding `O.O.O.O.O.O.O.O=S(=O)([O-])[O-].[Co+2]`, the Potency in assay [4], in assay [6], in assay [7], in assay [8] and in assay [9] was over 92 µM throughout. In addition, the figures for the activity change, negative = cytotoxicity in assay [15] and in [10] were -16.8% and -26.9%, respectively. The Potency entry in assay [11] is “inactive”. Also, in [14], the result was inactive.

(Values after PubChem BioAssay (NCATS).)
